This is an account of results in PubChem BioAssay (NCATS).

Molecules are shown by their SMILES. Results filed as inconclusive are left out. Values without a mark were called inactive. Active and inactive are the calls of the source. The call rests on the fitted dose curve; in most records, active means well fitted cell-killing curve with a large enough effect; inconclusive means small, poorly fitted or top-dose-only effect, or effect the other way; inactive means no such curve, though single readings can be large or run the other way. Non-standard residues stand in square brackets, D forms with d. Residues, ends and D or L forms follow the SMILES beside them. *: point of attachment. Sta = CC(C)C[C@H](N)[C@@H](O)CC(=O)O; Isovaleryl = CC(C)CC(=O)*
Potency means the concentration at half of the fitted maximal effect.

The assay in a line: Quantitative High-Throughput drug screen in 47 multiple myeloma cell lines against the NCATS MIPE library collection: JJN3_DSMZ cell viability assay (AID 1918966; further: nearly all actives have a fitted effect of over 50% in size). As to conditions: JJN3 myeloma cells viability, CellTiter-Glo ATP, 48 h; series mostly up to 45.8 µM; viability, % of DMSO: at the top concentration. The text has this: PI: Beverly A. Mock Ph.D.
Laboratory of Cancer Biology and Genetics,
Center for Cancer Research, National Cancer Institute,
National Institute of Health, Bethesda, Maryland
Drug resistance and disease progression are common in multiple myeloma (MM) patients, underscoring the need for new therapeutic combinations. […] We hypothesized that effective combinations would reduce MYC expression and enhance p16 activity. […] These preclinical data identify potentially useful drug combinations for evaluation in drug-resistant MM and reveal potential mechanisms of combined drug sensitivity.
Described herein is the primary MIPE qHTS used to cherrypick compounds. Validated compounds were then further tested for potential synergistic activiy.
[1] Peat TJ, Gaikwad SM, Dubois W, Gyabaah-Kessie N, Zhang S, Gorjifard S, Phyo Z, Andres M, Hughitt VK, Simpson RM, Miller MA, Girvin AT, Taylor A, Williams D, D'Antonio N, Zhang Y, Rajagopalan A, Flietner E, Wilson K, Zhang X, Shinn P, Klumpp-Thomas C, McKnight C, Itkin Z, Chen L, Kazandijian D, Zhang J, Michalowski AM, Simmons JK, Keats J, Thomas CJ, Mock BA. Drug combinations identified by high-throughput screening promote cell cycle transition and upregulate Smad pathways in myeloma. Cancer Lett. 2023 Aug 1;568:216284. doi: 10.1016/j.canlet.2023.216284. Epub 2023 Jun 24. PMID: 37356470; PMCID: PMC10408729.
SEQUENCE No. (e.g., 1, 2, 3, etc.); […] (e.g., Cells, Incubation, Reagent, etc.); VALUE and DESCRIPTION.
1; Cells; 5 uL; white, solid bottom 1536-well Greiner assay plate.
2; Compounds; 23 nL; Kalypsis pin tool (Wako USA) equipped with a 1536-well pin head to transfer to the assay plates.
3; Incubation; 48 hours; 37C incubation.
4; Reagent;5uL; CellTiter Glo (Promega).
5; Detector; 425V; Luminescence; Viewlux PerkinElmer.
NOTES (numbers refer to Sequence numbers above)
1. The cell-based screening methods employed in this study were like those previously published. Briefly, the corresponding myeloma cell lines were screened in 1,536-well plates with 500 cells, 5-uL per well for inhibition of cell viability (assessed by measuring ATP levels with CellTiterGlo).
2. NCATS MIPE 4.0 library of approved and investigational drugs were added using the Kalypsis pin tool. Wells treated with DMSO only for 100% viability and media only wells for 0% viability were used as controls.
3. The assay plates were covered and incubated for 48 hours in a 37C, 5% CO2 incubator with controlled humidity.
4. After 48 hours, CellTilter-GloTM luminescent substrate mix (Promega) reagent was added to the assay plate and plates we incubated for 5 min at room temperature.
5. Signal was measured as median relative luminescence units on a ViewLux (PerkinElmer) multiplate reader.
[1] Heske CM, Davis MI, Baumgart JT, Wilson K, Gormally MV, Chen L, Zhang X, Ceribelli M, Duveau DY, Guha R, Ferrer M, Arnaldez FI, Ji J, Tran HL, Zhang Y, Mendoza A, Helman LJ, Thomas CJ. Matrix Screen Identifies Synergistic Combination of PARP Inhibitors and Nicotinamide Phosphoribosyltransferase (NAMPT) Inhibitors in Ewing Sarcoma. Clin Cancer Res. 2017 Dec 1;23(23):7301-7311. doi: 10.1158/1078-0432.CCR-17-1121. Epub 2017 Sep 12. PMID: 28899971; PMCID: PMC6636827.
A general note: In ATP-based viability assays light output follows the ATP content of the culture.
Consider `CC(C)[N+]1(C)[C@@H]2CC[C@H]1CC(OC(=O)C(CO)c1ccccc1)C2` (stereo not given in full), for which the “viability, % of DMSO” value is 154%.

Turning to `Cc1ccc(S(=O)(=O)NC(=O)NN2CC3CCCC3C2)cc1` (stereo not given), the Potency was 23.5 µM (active).

Consider `CCN(CCO)CCCC(C)Nc1ccnc2cc(Cl)ccc12` (stereo not given), for which the “viability, % of DMSO” value was 109%.

`Cc1c(C(=O)NN2CCCCC2)nn(-c2ccc(Cl)cc2Cl)c1-c1ccc(Cl)cc1`: the Potency was 20.9 µM (active).

In the case of `COC1=C(OC)C(=O)C(CCCCCCCCCCO)=C(C)C1=O`, the Potency is 18.7 µM (active).

Take `O=C(NCC1CCCCN1)c1cc(OCC(F)(F)F)ccc1OCC(F)(F)F` (stereo not given): the “viability, % of DMSO” value was 126%.

Regarding `C=C(c1ccc(C(=O)O)cc1)c1cc2c(cc1C)C(C)(C)CCC2(C)C`, the “viability, % of DMSO” value is 127%.

Turning to `CC(C)[C@H](N)C(=O)OCCOCn1cnc2c(=O)[nH]c(N)nc21`, the “viability, % of DMSO” value is 124%.

In the case of `CC(C)CC(=O)N[C@H](C(=O)N[C@H](C(=O)N[C@@H](CC(C)C)[C@@H](O)CC(=O)N[C@@H](C)C(=O)N[C@@H](CC(C)C)[C@@H](O)CC(=O)O)C(C)C)C(C)C` (Isovaleryl-VV[Sta]A[Sta]-OH), the “viability, % of DMSO” value was 149%.

Consider `CCCOc1ccc2nc(NC(=O)OC)[nH]c2c1`, for which the Potency is 5.26 µM (active).

As to `Oc1ccc2ccccc2c1SSc1c(O)ccc2ccccc12`, the Potency was 7.43 µM (active).

For `O=C(NOCC1CC1)c1ccc(F)c(F)c1Nc1ccc(I)cc1Cl`, the Potency is 20.9 µM (active).

As for `C[C@@H](N)C1CCC(C(=O)Nc2ccncc2)CC1` (stereo not given in full), the “viability, % of DMSO” value was 146%.

As to `CC(C)c1ccc2c(c1)c(SC(C)(C)C)c(CC(C)(C)C(=O)O)n2Cc1ccc(Cl)cc1`, the Potency was 18.7 µM (active).

Turning to `Cc1c(OCC(F)(F)F)ccnc1CS(=O)c1nc2ccccc2[nH]1` (stereo not given), the Potency was 2.64 µM (active).

In the case of `Cc1cc(Cl)ccc1OCCCC(=O)NO`, the Potency is 0.372 µM (active).

For the compound `CCCS(=O)c1ccc2nc(NC(=O)OC)[nH]c2c1` (stereo not given), the Potency was 11.8 µM (active).

For the compound `Cc1nccn1CC1CCc2c(c3ccccc3n2C)C1=O` (stereo not given), the “viability, % of DMSO” value was 100%.

Turning to `O=Nc1c(-c2c(O)[nH]c3cc(Br)ccc23)[nH]c2ccccc12`, the Potency was 18.7 µM (active).

For the compound `CN(C)C(=O)[C@H](O)[C@H](Cc1ccccc1)NC(=O)c1cc2cc(Cl)ccc2[nH]1`, the Potency was 1.66 µM (active).

For `N[C@@H](Cc1cc(I)c(Oc2cc(I)c(O)c(I)c2)c(I)c1)C(=O)O`, the “viability, % of DMSO” value is 124%.

Turning to `CCCCC(CC)COC(=O)C(C#N)=C(c1ccccc1)c1ccccc1` (stereo not given), the “viability, % of DMSO” value was 119%.

Regarding `O=c1cc(N2CCOCC2)oc2c(-c3ccccc3)cccc12`, the Potency is 16.6 µM (active).

Regarding `CN(C)c1ccc(O)c2c1C[C@H]1C[C@H]3[C@H](N(C)C)C(=O)C(C(N)=O)=C(O)[C@@]3(O)C(=O)C1=C2O`, the Potency was 20.9 µM (active).

As for `O=C(NC(Cc1cc(=O)[nH]c2ccccc12)C(=O)O)c1ccc(Cl)cc1` (stereo not given), the Potency is 9.35 µM (active).

For the compound `COc1ccc(C2(C#N)CCC(C(=O)O)CC2)cc1OC1CCCC1` (stereo not given), the “viability, % of DMSO” value is 147%.

Take `CC(C)C[C@H](NC(=O)[C@H](Cc1ccccc1)NC(=O)c1cnccn1)B(O)O`: the Potency is 0.0166 µM (active).

As for `CC(S)C(=O)NCC(=O)O` (stereo not given), the “viability, % of DMSO” value was 142%.

On to `CCC1=C(C)CN(C(=O)NCCc2ccc(S(=O)(=O)NC(=O)NC3CCC(C)CC3)cc2)C1=O` (stereo not given), for which the “viability, % of DMSO” value is 144%.

In the case of `CCCCCCCCCCCCCCCCCCCCCCO`, the “viability, % of DMSO” value was 150%.

`Clc1ccc(C(Cn2ccnc2)OCc2c(Cl)cccc2Cl)c(Cl)c1` (stereo not given): the Potency is 23.5 µM (active).

As to `Cc1nc(Nc2ncc(C(=O)Nc3c(C)cccc3Cl)s2)cc(N2CCN(CCO)CC2)n1`, the Potency is 3.32 µM (active).

Regarding `COc1cc2nc(N3CCN(C(=O)C4CCCO4)CC3)nc(N)c2cc1OC` (stereo not given), the “viability, % of DMSO” value is 116%.

Regarding `Cc1cccc(CN2CCN(C(c3ccccc3)c3ccc(Cl)cc3)CC2)c1` (stereo not given), the Potency was 23.5 µM (active).

For `CC(C)(S)[C@@H](N)C(=O)O`, the “viability, % of DMSO” value is 186%.

Turning to `Cc1cc2cc3c(C)cc(=O)oc3c(C)c2o1`, the Potency was 5.26 µM (active).

In the case of `CN(C)c1ccc2nc3ccc(=[N+](C)C)cc-3sc2c1`, the Potency is 0.662 µM (active).

As to `Cc1cc(C2CCCCC2)n(O)c(=O)c1`, the Potency was 18.7 µM (active).

Consider `O=C1CCc2ccc(OCCCCN3CCN(c4cccc(Cl)c4Cl)CC3)cc2N1`, for which the Potency is 18.7 µM (active).

Take `Cc1ccc(C)c(OCCCC(C)(C)C(=O)O)c1`: the “viability, % of DMSO” value was 97.8%.
